Test systems include HCT-15 colon; HT29 colon; SNB-75 CNS; SNB-19 CNS; PC-3 prostate; SK-MEL-5 melanoma; UACC-62 melanoma; LOX IMVI melanoma; SK-MEL-28 melanoma; U251 CNS.
Test in all cases: NCI-60 one-dose screen, 48 h (100 = growth as untreated, 0 = no growth, -100 = all killed)
What all share (settings): 10 µM unless noted

This note sets out measurements from PubChem BioAssay (NCI).

This is part of a sample that, as a whole, favours compounds with a hit. Of some 83,000 tested, about 20% had one in any assay.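 Interpretation: 100, growth as untreated; towards 0, rising growth inhibition; 0, no net growth; 0 to -100, cell death. Compounds scoring below 10 were considered active.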 Values without a mark were called inactive. Calls of active or inactive are those of the source.

With `C#C[C@@]1(O)[C@@H](CO)O[C@@H](n2cc(Cl)c3c(N)ccnc32)[C@@H]1O`, the growth with HCT-15 colon is 50.8%; with HT29 colon it was 38.7%; with SNB-75 CNS, 140%; with SNB-19 CNS it was 89.9%; with PC-3 prostate it was 36.7%; with SK-MEL-5 melanoma, 70.8%. Besides, the growth was 105% in the assay on UACC-62 melanoma, 42% with LOX IMVI melanoma and 100% with SK-MEL-28 melanoma.
`C=CCn1c(SCC(=O)Nc2ccc(C(=O)/C=C/c3cc(OC)c(OC)c(OC)c3)cc2)nnc1-c1ccccc1`: the growth is 61.1% with HCT-15 colon; 49.1% in the assay on HT29 colon; 95.2% in the assay on SNB-75 CNS; 86% in the assay with SNB-19 CNS; 64.4% in the assay on U251 CNS; 94.1% with PC-3 prostate. Also, the growth in the assay on SK-MEL-5 melanoma is 77.3%; in the assay on LOX IMVI melanoma, 68.7%; in the assay on SK-MEL-28 melanoma, 110%.
As for `COc1cc(NCC(=O)Nc2cc(Nc3ccc(C)cc3)ncn2)c(Cl)c(OC)c1Cl`, the growth with HCT-15 colon was 89.9%; with HT29 colon it was 95.3%; with SNB-75 CNS it was 78.4%; in the assay with SNB-19 CNS, 95.9%; in the assay on U251 CNS, 87.2%; in the assay with PC-3 prostate, 69.1%. For the same compound, the growth in the assay with SK-MEL-5 melanoma was 91.6%; in the assay with LOX IMVI melanoma, 84.5%; in the assay with SK-MEL-28 melanoma, 107%.
With `CC1(C)Cc2c(Br)c(Br)c(Br)c(OCC(O)CN3CCOCC3)c2O1` (stereo not given), the growth is 88.2% in the assay with HCT-15 colon; 64.6% in the assay on HT29 colon; 94% in the assay on SNB-75 CNS; 100% in the assay with SNB-19 CNS; 93.5% in the assay on U251 CNS; 9.22% (active) in the assay on PC-3 prostate. Moreover, the growth is 66.5% in the assay on SK-MEL-5 melanoma, 87.1% with LOX IMVI melanoma and 137% with SK-MEL-28 melanoma.
Consider `COc1ccc(N(C)c2nc(Cl)nc3ccn(C)c23)cc1`, for which the growth was 12.6% with HCT-15 colon; -2.47% (active) with HT29 colon; 56.8% in the assay on SNB-75 CNS; 25.3% in the assay on SNB-19 CNS; 3.67% (active) with U251 CNS; 16.1% in the assay on PC-3 prostate. Besides, the growth in the assay with SK-MEL-5 melanoma is -44.2% (active); with LOX IMVI melanoma, 27.6%; in the assay with SK-MEL-28 melanoma it was 49.2%.
Consider `COc1ccc(Nc2cc(NC(=O)CNc3cc(OC)c(Cl)c(OC)c3Cl)ncn2)cc1`, for which the growth is 73.5% in the assay on HCT-15 colon; 80.9% with HT29 colon; 81.3% with SNB-75 CNS; 96.8% in the assay with SNB-19 CNS; 88.5% in the assay on U251 CNS; 57.9% with PC-3 prostate. Besides, the results for the growth in the assay with SK-MEL-5 melanoma, in the assay on LOX IMVI melanoma and in the assay with SK-MEL-28 melanoma were 85.1%, 57.2% and 84.7%, respectively.
For `O=[N+]([O-])c1ccc(Oc2ccc(-c3ccccc3)cc2)cc1`, the growth was 81.8% with HCT-15 colon; 76.6% in the assay on HT29 colon; 93.5% with SNB-75 CNS; 94% with SNB-19 CNS; 75.8% in the assay with PC-3 prostate; 88.2% in the assay on SK-MEL-5 melanoma. For the same compound, the growth in the assay on UACC-62 melanoma was 63%; with LOX IMVI melanoma, 96.3%; in the assay on SK-MEL-28 melanoma it was 105%.
Take `C[C@H]1[C@H](C)CC[C@]2(C(=O)OCCCC[P+](c3ccccc3)(c3ccccc3)c3ccccc3)CC[C@]3(C)C(=CC[C@@H]4[C@@]5(C)CC[C@H](OC(=O)C(Cl)Cl)C(C)(C)[C@@H]5CC[C@]43C)[C@H]12`: the growth in the assay with HCT-15 colon is -68.8% (active); in the assay on HT29 colon, -55.5% (active); in the assay with SNB-75 CNS, -24.5% (active); with SNB-19 CNS, -56.1% (active); in the assay with U251 CNS, -88.6% (active); in the assay on PC-3 prostate it was -60.8% (active). Further, the growth is -100% (active) in the assay with SK-MEL-5 melanoma, -99.6% (active) with LOX IMVI melanoma and -77.4% (active) in the assay on SK-MEL-28 melanoma.
`NS(=O)(=O)c1ccc(-n2ncc(NC(=O)Nc3ccc(S(=O)(=O)Nc4nccs4)cc3)c2-c2ccccc2)cc1`: the growth is 104% with HCT-15 colon; 99.9% in the assay with HT29 colon; 65.7% in the assay with SNB-75 CNS; 103% in the assay on SNB-19 CNS; 102% in the assay with U251 CNS; 111% in the assay with PC-3 prostate. For the same compound, the growth is 105% with SK-MEL-5 melanoma, 101% with LOX IMVI melanoma and 102% with SK-MEL-28 melanoma.
As for `C=C(C)[C@@H]1CC[C@]2(C(=O)O)CC[C@]3(C)[C@H](CC[C@@H]4[C@@]5(C)C[C@@H](CC#Cc6ccc(Cl)cc6)C(=O)C(C)(C)[C@@H]5CC[C@]43C)[C@@H]12`, the growth in the assay with HCT-15 colon is 45.5%; in the assay on HT29 colon, 30.1%; with SNB-75 CNS, 70%; with SNB-19 CNS, 54%; in the assay on U251 CNS, 28.1%; in the assay with PC-3 prostate, 25.9%. Moreover, the results for the growth with SK-MEL-5 melanoma, in the assay with LOX IMVI melanoma and in the assay with SK-MEL-28 melanoma were 51.8%, 59.6% and -23.1% (active), respectively.
On to `COc1cc(/C=N/Nc2nc(-c3ccc(F)cc3)c(C#N)c(N3CCOCC3)n2)ccc1O`, for which the growth with HCT-15 colon is 99.9%; in the assay with HT29 colon, 96%; in the assay with SNB-75 CNS, 84%; in the assay on SNB-19 CNS it was 92.9%; with U251 CNS, 97.6%; in the assay with PC-3 prostate, 96.4%. Moreover, the growth in the assay with SK-MEL-5 melanoma is 102%; in the assay with LOX IMVI melanoma, 107%; in the assay with SK-MEL-28 melanoma it was 99.9%.
`CCOC(=O)c1c(C)nc2c(c1N)/C(=C/c1ccccn1)C(=O)N2Cc1ccccc1`: the growth in the assay on HCT-15 colon was -58.9% (active); with HT29 colon, -18.6% (active); with SNB-75 CNS, 68.6%; in the assay with SNB-19 CNS, 0.719% (active); with U251 CNS it was -87.4% (active); in the assay with PC-3 prostate it was 2.04% (active). For the same compound, the growth in the assay with SK-MEL-5 melanoma was 41.2%; in the assay with LOX IMVI melanoma it was -88.4% (active); in the assay on SK-MEL-28 melanoma, -2.42% (active).
With `CC(=O)c1cc2c(N)c(C(=O)Nc3ccccn3)sc2nc1C`, the growth with HCT-15 colon was 82.8%; in the assay with HT29 colon it was 85.5%; in the assay with SNB-75 CNS it was 75.1%; with SNB-19 CNS, 82.4%; in the assay with PC-3 prostate it was 99.3%; in the assay with SK-MEL-5 melanoma, 64.5%. The growth was 57.8% in the assay with UACC-62 melanoma, 91.6% in the assay on LOX IMVI melanoma and 82.1% in the assay on SK-MEL-28 melanoma.
As to `COc1ccc(-c2nc(C#N)c(NCC(c3ccco3)N3CCCC3)o2)cc1` (stereo not given), the growth with HCT-15 colon was 30.9%; in the assay with HT29 colon it was 10.7%; with SNB-75 CNS, 40.6%; in the assay on SNB-19 CNS, 51.9%; with PC-3 prostate, 37%; in the assay on SK-MEL-5 melanoma, 24.6%. Further, the growth in the assay with LOX IMVI melanoma is 41.4%; in the assay with SK-MEL-28 melanoma it was 61.7%.
